Drawing on PubChem BioAssay AID624169 (The Scripps Research Institute Molecular Screening Center, 2012), this text covers activation for 35 compounds.

SMILES strings stand for the structures. Hit rate of the full screen: of about 360,000 compounds, about 2,400 (0.67%) were called active. The list comes from a sample in which actives are over-represented; it also holds similar structures and randomly drawn compounds. A number with no mark means an inactive call.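 How the source made its calls: active means activation above a run cutoff, the mean activation of all tested compounds plus 3 SD (cut at about 14% in these data); inactive means the rest.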

For the test, the target named is 5-hydroxytryptamine receptor 2A (Mus musculus) (UniProt P35363). Description: activation of mouse 5-HT2A receptor – cell-based, luminescence, primary screen (AID 624169).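 Further: 0% = plate median of compound wells and 100% = 30 µM serotonin.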 The conditions noted are these: CHO-K1 mHTR2A beta-arrestin complementation, at 7.6 µM, stronger effect = higher value, percent of 30 µM serotonin response.
5-hydroxytryptamine receptor 2A (Mus musculus), sequence (P35363 whole entry, looked up): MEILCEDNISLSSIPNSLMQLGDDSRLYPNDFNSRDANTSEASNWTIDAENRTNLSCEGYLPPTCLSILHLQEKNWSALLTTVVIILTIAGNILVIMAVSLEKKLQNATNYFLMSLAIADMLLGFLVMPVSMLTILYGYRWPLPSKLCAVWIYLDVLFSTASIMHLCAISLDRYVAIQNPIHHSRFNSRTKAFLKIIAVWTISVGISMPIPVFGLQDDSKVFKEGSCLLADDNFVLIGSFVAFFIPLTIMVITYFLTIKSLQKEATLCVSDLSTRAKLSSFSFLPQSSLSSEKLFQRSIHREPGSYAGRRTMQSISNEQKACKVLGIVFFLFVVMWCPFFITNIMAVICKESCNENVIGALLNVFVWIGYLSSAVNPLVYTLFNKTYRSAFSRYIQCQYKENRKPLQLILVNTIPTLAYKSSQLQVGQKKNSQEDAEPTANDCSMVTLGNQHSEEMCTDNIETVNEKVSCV
In the case of `C=CCNC(=O)CC12CC3CC(C1)CC(CC(=O)NCC=C)(C3)C2`, the activation is -3.65%.
For the compound `COc1nc(NC2CCCCC2)nc(N2CCCCCC2)n1`, the activation is -0.64%.
For the compound `COc1ccccc1-c1nn(Cc2ccccc2)cc1C(=O)N1CCN(c2ncccn2)CC1`, the activation is 11.3%.
For the compound `CC(C)Oc1ccccc1C(=O)NC(CO)C(=O)O` (stereo not given), the activation was 21.6% (active).
On to `COc1ccc(C(=O)c2c(C)oc3cc([N+](=O)[O-])c(O)c([N+](=O)[O-])c23)cc1`, for which the activation was -5.67%.
Regarding `Cc1cc([N+](=O)[O-])c(NC2CCCCC2)c([N+](=O)[O-])c1`, the activation is 0.25%.
Consider `COc1ccc2[nH]c(C)c(CCN(Cc3cccs3)C(=S)Nc3ccccc3OC)c2c1`, for which the activation was 10.5%.
On to `CCOCCCNC(=O)Cc1cc(=O)[nH]c(=O)[nH]1`, for which the activation is 20.9% (active).
Consider `CCNC(=O)c1cc2c(c(-c3cccc(-c4cncnc4)c3)n1)[C@H](CCO)N(C(C)=O)C2`, for which the activation was -0.81%.
In the case of `Cc1ccc(C(=O)NC2CC(C)(C)NC(C)(C)C2)c(C)c1` it was 3.41%.
For `C/C(=N\NC(=O)COc1c(C)cccc1C)c1cccs1`, the activation is 14.4% (active).
For `CCOC(=O)c1cc(-c2sc(NC(=O)c3ccccc3)nc2C)n(Cc2ccccc2)n1`, the activation is -1.51%.
In the case of `O=C(NCc1ccccc1Cl)C1CCN(S(=O)(=O)c2cccc3nonc23)CC1` it was 0.64%; in that of `O=C(CN1CCC(O)(c2cccc(C(F)(F)F)c2)CC1)NCCc1ccccc1`, -1.29%.
Consider `CC(=O)NCC(=O)N(C)C(C(=O)Nc1ccc2c(c1)OCCO2)c1ccccc1` (stereo not given), for which the activation was 1.2%.
In the case of `C[C@H](CO)N1C[C@H](C)[C@@H](CN(C)S(=O)(=O)c2ccc(F)cc2)Oc2c(NC(=O)Nc3ccccc3)cccc2C1=O` it was 1.16%.
In the case of `Cc1ccc2c(c1)NCC(C(=O)NC1CCC(C)CC1)O2` (stereo not given), the activation was 16.6% (active).
As to `O=C(OCC(=O)N1CCOCC1)c1ccc2ccccc2c1`, the activation is 14.5% (active).
For `Cc1ccccc1NC(=O)CCOc1ccccc1`, the activation was 4.29%.
Turning to `CCn1c(SCC(=O)N2CCCC2=O)nc2ccccc21`, the activation was 15.3% (active).
`CC(=O)c1sc(NC(=O)CCN2C(=O)C3CC=CCC3C2=O)nc1-c1ccccc1` (stereo not given): the activation was -2.19%.
For `Cc1noc(C)c1S(=O)(=O)N(CC(=O)NCc1ccc(Cl)cc1)c1ccc2c(c1)OCO2`, the activation is 10.9%.
On to `O=C1CCC(C(=O)Nc2ccc(OC(F)F)cc2)N1` (stereo not given), for which the activation was 2.5%.
For the compound `C/C(CC(=O)NCc1ccc(Cl)cc1)=N\NC(=O)COc1ccc(C)cc1Br`, the activation is -5.06%.
Turning to `CN1C(=O)c2ccc(NC(=O)c3c(F)c(F)c(F)c(F)c3F)cc2C1=O`, the activation is 5.38%.
Regarding `Cc1cccc(C(=O)N[C@H](C(=O)NCc2cccs2)C(C)C)c1`, the activation is 5.5%.
On to `Cc1nnc(C)c2c(C)n(N)c(C)c12`, for which the activation was -1.02%.
Regarding `O=C(CSc1nn(-c2ccc(F)cc2)c(=S)s1)NC1CCS(=O)(=O)C1` (stereo not given), the activation was -0.71%.
Take `Cc1ccc(NC(=O)CSc2nnc(CNC(=O)c3ccccc3F)o2)cc1`: the activation is -0.39%.
Take `CC(=O)OC(C(=O)NCCc1ccccc1)c1cccnc1` (stereo not given): the activation was 3.53%.
Turning to `Cc1ccc2nc(-c3ccncc3)cc(C(=O)Nc3ccc(OC(F)F)cc3)c2c1`, the activation was -2.82%.
Take `Nc1[nH][nH]c(=O)c1N=Nc1ccc2c(c1)OCO2`: the activation is -2.91%.
For `C=CCn1c(=NC(=O)c2ccc(S(=O)(=O)N3CCCC3)cc2)sc2cc(NC(C)=O)ccc21` the value was 1.21%; for `CC(C)CN(C(=O)c1cccc(S(=O)(=O)N2CCCCC2)c1)C1CCS(=O)(=O)C1` (stereo not given), 3.09%; for `O=C1Cc2cc(S(=O)(=O)Nc3cccc(F)c3)ccc2N1`, -4.43%.
